# Experiments:
# [1] = tested on: Vero E6 infected with SARS-CoV-2; test: morphology score (similarity to uninfected cells); higher = more like uninfected cells; details: 24 h
# [2] = tested on: Vero E6 infected with SARS-CoV-2; test: SARS-CoV-2 infection rate relative to infected DMSO; higher = more infection, active = 60 or less; details: 24 h
SMILES,morphology score [1],SARS-CoV-2 infection rate [2]
CCCCC(=O)OCC(=O)[C@]1(O)Cc2c(O)c3c(c(O)c2[C@@H](O[C@H]2C[C@H](NC(=O)C(F)(F)F)[C@H](O)[C@H](C)O2)C1)C(=O)c1c(OC)cccc1C3=O [valrubicin] (0.833333 µM),0.122,97% (inactive)
CC[N+](C)(CC)CC(=O)Nc1c(C)cccc1C [N-methyllidocaine-iodide] (10 µM),0.0478,100% (inactive)
C[C@@H](O[C@H]1OCCN(Cc2nn(P(=O)(O)O)c(=O)[nH]2)[C@H]1c1ccc(F)cc1)c1cc(C(F)(F)F)cc(C(F)(F)F)c1 [fosaprepitant-dimeglumine] (10 µM),0.0215,112% (inactive)
Cc1c[nH]c2ncnc(N3CCC(CN)(C(=O)Nc4cccc(OC(=O)N(C)C)c4)CC3)c12 (10 µM),0.156,94% (inactive)
O=C(CC12CC3CC(CC(C3)C1)C2)Nc1cccc2nc(NCCNCCO)ccc12 (10 µM),-0.132,116% (inactive)
N=C(N)NC(=O)Cc1c(Cl)cccc1Cl [guanfacine] (10 µM),0.255,86% (inactive)
CC(Cc1ccccc1)(NC(=O)CN)c1ccccc1 (stereo unspecified) [remacemide] (10 µM),-0.124,113% (inactive)
OCc1ccc(O[C@@H]2O[C@H](CO)[C@@H](O)[C@H](O)[C@H]2O)cc1 [gastrodin] (10 µM),0.19,106% (inactive)
c1ccc(-c2ccc(CNc3nc(-c4ccccn4)nnc3-c3ccccc3)cc2)cc1 (10 µM),-0.0584,114% (inactive)
O=C(NC[C@H](O)CN1CCc2ccccc2C1)c1cc(NC2COC2)ncn1 (10 µM),-0.0443,100% (inactive)
C=C1/C(=C\C=C2/CCC[C@]3(C)[C@@H]([C@H](C)/C=C/C=C/C(O)(CC)CC)CC[C@@H]23)C[C@@H](O)C[C@@H]1O [seocalcitol] (10 µM),-0.0779,110% (inactive)
O=C(NOCCO)c1cc(CN2OCCCC2=O)c(F)c(F)c1Nc1ccc(I)cc1F (0.833333 µM),-0.175,96.5% (inactive)
O=C(CN1C2=NCCN2c2ccccc21)c1ccc(-c2ccccc2)cc1 (10 µM),0.646,35% (active)
NCCCC(O)(P(=O)(O)O)P(=O)(O)O [alendronate] (10 µM),0.102,110% (inactive)
O=c1cc(N2CCOCC2)oc2c(-c3cccc4c3sc3ccccc34)cccc12 (0.833333 µM),0.352,68% (inactive)
CC(C)(C)NC(=O)[C@@H]1CN(Cc2cccnc2)CCN1C[C@@H](O)C[C@@H](Cc1ccccc1)C(=O)N[C@H]1c2ccccc2C[C@H]1O [indinavir] (10 µM),0.0426,110% (inactive)
C=C(NC(=O)C(=C)NC(=O)c1csc(C2=N[C@@H]3c4csc(n4)[C@H]4NC(=O)c5csc(n5)[C@H]([C@](C)(O)[C@@H](C)O)NC(=O)[C@H]5CSC(=N5)/C(=C/C)NC(=O)[C@H]([C@@H](C)O)NC(=O)c5csc(n5)[C@]3(CC2)NC(=O)[C@H](C)NC(=O)C(=C)NC(=O)[C@H](C)NC(=O)[C@H]([C@@H](C)CC)N[C@@H]2C=Cc3c([C@H](C)O)cc(nc3[C@H]2O)C(=O)O[C@@H]4C)n1)C(N)=O [thiostrepton] (10 µM),0.148,92.5% (inactive)
O=C(O)c1ccccc1C(=O)Nc1ccc(S(=O)(=O)Nc2nccs2)cc1 [phthalylsulfathiazole] (10 µM),0.162,102% (inactive)
Cn1c(=O)cnn(CCCCN2CCN(c3ncccn3)CC2)c1=O (10 µM),-0.0383,115% (inactive)
CCn1cc(C(=O)O)c(=O)c2ccc(C)nc21 [nalidixic-acid] (10 µM),-0.0613,106% (inactive)

SMILES,morphology score [1],SARS-CoV-2 infection rate [2]
CC(C)(C)N1CCC(c2ccccc2)(c2ccccc2)CC1 [budipine] (10 µM),0.395,76.5% (inactive)
CC[C@@H](CO)NC(=O)[C@@H]1C=C2c3cccc4[nH]cc(c34)C[C@H]2N(C)C1 [methylergometrine] (10 µM),0.112,96.5% (inactive)
C/C(=C\C(=O)OCCCCCCCCC(=O)O)C[C@@H]1OC[C@H](C[C@@H]2O[C@H]2[C@@H](C)[C@H](C)O)[C@@H](O)[C@H]1O [mupirocin] (10 µM),0.0465,110% (inactive)
COCCCOc1ccnc(C[S+]([O-])c2nc3ccccc3[nH]2)c1C (stereo unspecified) [rabeprazole] (10 µM),0.00912,106% (inactive)
CO/N=C(\C(=O)N[C@@H]1C(=O)N2C(C(=O)OCOC(=O)C(C)(C)C)=C(/C=C\c3scnc3C)CS[C@H]12)c1csc(N)n1 [cefditoren-pivoxil] (10 µM),0.149,99.5% (inactive)
C[C@H](NC(=O)[C@@H](O)c1cc(F)cc(F)c1)C(=O)N[C@@H]1C(=O)N(C)c2ccccc2-c2ccccc21 (10 µM),0.165,101% (inactive)
CN1CCC[C@@H]1CCSc1ccc(O)cc1 (10 µM),-0.0396,112% (inactive)
O=C(O)c1nc(=O)[nH]c(=O)[nH]1 [oxonic-acid] (10 µM),-0.0587,115% (inactive)
Cc1cc(CC(=O)O)n(C)c1C(=O)c1ccc(Cl)cc1 [zomepirac] (10 µM),0.117,104% (inactive)
CCOC(=O)c1ccc(NC2CCCCC2)c(N)c1 [ferrostatin-1] (10 µM),0.117,94% (inactive)
Nc1nc(N)c(N=O)c(OCC2CCCCC2)n1 (10 µM),0.621,54.5% (active)
CC(NCCc1ccc(O)cc1)C(O)c1ccc(O)cc1 (stereo unspecified) [ritodrine] (10 µM),0.154,96% (inactive)
Cc1ccc(C(=O)N(CCCN)[C@@H](c2oc3cc(Cl)ccc3c(=O)c2Cc2ccccc2)C(C)C)cc1 (0.833333 µM),-0.422,115% (inactive)
C#CCC(Cc1cnc2nc(N)nc(N)c2n1)c1ccc(C(=O)N[C@@H](CCC(=O)O)C(=O)O)cc1 (stereo partly specified) [pralatrexate] (10 µM),0.042,104% (inactive)
CC(=O)NO [acetohydroxamic-acid] (10 µM),-0.0513,106% (inactive)
CN1C/C=C/CCOc2cccc(c2)-c2ccnc(n2)Nc2cccc(c2)C1 (10 µM),-0.0856,104% (inactive)
CCOc1c2c(c(OCC)c3ccccc13)C(=O)N(c1ccc(CC(=O)NS(=O)(=O)c3ccccc3)cc1)C2 (10 µM),0.117,104% (inactive)
CN1C(=O)c2c(nn(Cc3ccc(-c4cccc(F)n4)cc3)c2Nc2ccccc2)N2C1=N[C@@H]1CCC[C@@H]12 (10 µM),0.38,105% (inactive)
O=C(Nc1ccc(Cl)cc1)Nc1ccc(Cl)c(Cl)c1 [triclocarban] (10 µM),0.0739,98.5% (inactive)
CCCNC(=O)N1N=C(c2ccc(N)cc2)c2cc3c(cc2C1C)OCO3 (stereo unspecified) (10 µM),0.256,96.5% (inactive)

SMILES,morphology score [1],SARS-CoV-2 infection rate [2]
C[C@H]1[C@H](C)CC[C@]2(C(=O)O)CC[C@]3(C)C(=CC[C@@H]4[C@@]5(C)C[C@@H](O)[C@H](O)[C@@](C)(CO)[C@@H]5CC[C@]43C)[C@H]12 [asiatic-acid] (10 µM),-0.135,108% (inactive)
COc1ccc(NS(=O)(=O)c2sc3ccc(Cl)cc3c2C)cc1N1CCNCC1 (10 µM),0.192,108% (inactive)
CCOC(=O)/C=C(C)/C=C/C=C(C)/C=C/c1c(C)cc(OC)c(C)c1C [etretinate] (10 µM),-0.112,92.5% (inactive)
O=S(=O)(O)CCS [mesna] (10 µM),0.157,109% (inactive)
CCc1nc(C)ccc1O [emoxipin] (10 µM),0.143,99.5% (inactive)
COc1ccc2cc(C(C)C(=O)Oc3ccc(C(N)=S)cc3)ccc2c1 (stereo unspecified) (10 µM),0.117,97% (inactive)
O=C(Nc1cccc2cccnc12)c1ccc(N2C(=O)[C@@H]3[C@H](C2=O)[C@H]2C=C[C@@H]3C2)cc1 (10 µM),0.00174,102% (inactive)
COc1ccc(CCC(=O)Nc2nc3ccc(Cl)cc3s2)cc1OC (10 µM),0.197,100% (inactive)
Nc1sc2c(c1C(=O)c1ccc(Cl)cc1)CCCC2 (10 µM),0.0676,96.5% (inactive)
COc1cc(-c2ncn(/C=C\C(=O)OC(C)C)n2)cc(C(F)(F)F)c1 (10 µM),-0.358,114% (inactive)
CC[C@@H]1C(=O)N(C)c2cnc(Nc3ccc(C(=O)NC4CCN(C)CC4)cc3OC)nc2N1C1CCCC1 (10 µM),-0.305,104% (inactive)
CC(C)CN(C[C@@H](O)[C@H](Cc1ccccc1)NC(=O)O[C@H]1CO[C@H]2OCC[C@H]21)S(=O)(=O)c1ccc(N)cc1 [darunavir] (10 µM),0.156,107% (inactive)
NCCc1cc(O)c(O)cc1O [oxidopamine] (10 µM),0.0957,102% (inactive)
Cc1cc(N2CCOCC2)cc2[nH]c(-c3c(NC[C@@H](O)c4cccc(Cl)c4)cc[nH]c3=O)nc12 (0.833333 µM),0.0224,110% (inactive)
COCCOc1cnc2ccn([C@H](C)c3nnc4c(F)cc(-c5cnn(C)c5)cn34)c(=O)c2c1 (10 µM),0.0816,105% (inactive)
COC(=O)CCc1ccc(OCC(O)CNC(C)C)cc1 (stereo unspecified) [esmolol] (10 µM),-0.00906,116% (inactive)
C=CCN1CC[C@]23c4c5ccc(O)c4O[C@H]2[C@@H](OCCOCCOCCOCCOCCOCCOCCOC)CC[C@@]3(O)[C@H]1C5 [naloxegol] (10 µM),0.25,92% (inactive)
CCN(CC)CCOCCOC(=O)C(CC)(CC)c1ccccc1 [oxelaidin] (10 µM),0.423,73.5% (inactive)

# — the supplement of paper PMC13380429
